Bioassay records as filed in PubChem BioAssay.
Sampled rows, rich in hits. Any-hit rate of the full collection: about 1.1%.
SARS PLpro yeast-1 = blocks SARS-CoV papain-like protease in a yeast assay; S. cerevisiae expressing SARS-CoV PLpro, growth rescue; Potency, µM (top dose mostly 32.9 µM), for inactives: top-dose activity, positive = growth rescue, hits mostly activators; actives 0.19% (n = 330,000); AID 485353; calls by dose curve; also: potency is read from the fitted curve at half-maximal effect; 0% is about no effect; nearly all actives have a fitted effect of over 55% in size
Giardia FBPA inh = inhibitors of Giardia lamblia fructose-1,6-bisphosphate aldolase; Potency, µM (series often up to 59.6 µM), for inactives: at the highest dose activity, negative = inhibition, hits mostly inhibitors; purified Giardia FBPA; actives 0.71% (n = 290,000); also: potency is read from the fitted curve at half-maximal effect; % is scaled to controls: 0 for no effect and ±100 for the full control effect; nearly all actives have a fitted effect of over 55% in size
Target sequence (A8B2U2 whole entry, looked up): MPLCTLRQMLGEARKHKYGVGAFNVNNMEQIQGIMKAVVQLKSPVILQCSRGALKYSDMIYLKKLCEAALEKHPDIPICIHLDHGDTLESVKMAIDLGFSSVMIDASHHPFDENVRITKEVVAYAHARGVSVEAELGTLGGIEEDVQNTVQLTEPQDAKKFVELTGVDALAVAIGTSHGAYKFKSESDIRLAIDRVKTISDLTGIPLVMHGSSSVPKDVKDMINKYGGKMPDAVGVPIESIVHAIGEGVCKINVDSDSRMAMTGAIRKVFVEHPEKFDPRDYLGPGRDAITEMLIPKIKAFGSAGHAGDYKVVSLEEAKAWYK
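40 nM FBPA preincubated 10 min at RT with compound (up to 57.5 uM final), then substrate plus GAPDH/TPI/NAD/arsenate coupling and diaphorase/resazurin added. Fluorescence read after 20 min at RT, 525/598 nm.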
AmpC inh no detg = blocks E. coli AmpC beta-lactamase in detergent-free assay; Potency, µM (doses to about 57.1 µM), for the others: top-dose activity change, negative = inhibition, actives largely listed as inhibitors; actives 0.52% (n = 330,000); AmpC nitrocefin hydrolysis, absorbance 480 nm, 0.0001% Triton; AID 485341; P00811;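 also: potency is read from the fitted curve at half-maximal effect; plate controls were no compound for no effect and no enzyme for full effect; nearly all actives have a fitted effect of over 20% in size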
Target sequence (P00811 whole entry, looked up): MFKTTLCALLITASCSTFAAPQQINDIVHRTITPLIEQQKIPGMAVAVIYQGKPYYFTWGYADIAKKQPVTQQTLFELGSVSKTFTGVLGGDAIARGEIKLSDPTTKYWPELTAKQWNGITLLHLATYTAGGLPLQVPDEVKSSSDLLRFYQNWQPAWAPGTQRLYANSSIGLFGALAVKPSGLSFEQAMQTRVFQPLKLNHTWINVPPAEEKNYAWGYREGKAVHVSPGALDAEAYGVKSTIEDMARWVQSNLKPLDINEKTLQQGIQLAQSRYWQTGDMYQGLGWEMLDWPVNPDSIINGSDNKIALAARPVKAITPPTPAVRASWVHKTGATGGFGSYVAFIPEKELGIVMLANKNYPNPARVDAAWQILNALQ
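20 mM phosphate pH 7.0 + 0.01% (detergent screen) or 0.0001% Triton X-100; 5.3 nM AmpC reagent; cpd preinc 15 min RT; nitrocefin (800 uM stock) to start; A480 q20 s × 4 min; Activity was normalised to no-enzyme and no-compound control wells.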
AmpC detergent = blocks E. coli AmpC beta-lactamase in detergent assay; P00811; AmpC hydrolysis of nitrocefin, absorbance 480 nm, 0.01% Triton; Potency, µM (titrated, usually from 114 µM), without a hit: top-dose activity change, negative = inhibition, hits mostly inhibitors; actives 0.041% (n = 370,000); AID 485294;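 also: potency is read from the fitted curve at half-maximal effect; 0% = no-compound wells and -100% = no-enzyme wells; nearly all actives have a fitted effect of over 25% in size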
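20 mM phosphate pH 7.0 + 0.01% (detergent screen) or 0.0001% Triton X-100; 5.3 nM AmpC reagent; cpd preinc 15 min RT; nitrocefin (800 uM stock) to start; A480 q20 s × 4 min; Activity was normalised to no-enzyme and no-compound control wells.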
SARS PLpro yeast-2 = Rescues yeast growth by inhibiting SARS-CoV PLpro; shares compounds with SARS PLpro yeast-1; yeast expressing SARS-CoV PLpro, growth phenotype rescue; calls only; actives 19% (n = 1,000); call rule not given here
* hit, by the source's call; i = inactive; ? = inconclusive; · = no result given; + = active, no number; ! = a repeat was not active; [ ] = another dose, or the depositor's remark. Unless noted, calls follow the shape of the dose curve; as a rule, active = well fitted curve in the direction sought with a large enough effect; inconclusive = small, poorly fitted or top-dose-only effect, or another doubt; inactive = no such curve, though single readings can be large; an effect the other way counts as inactive or inconclusive.

SMILES | SARS PLpro yeast-1 | Giardia FBPA inh | AmpC inh no detg | AmpC detergent | SARS PLpro yeast-2
N#C/C(=C\c1ccco1)C(=O)Nc1ccc(S(N)(=O)=O)cc1 | -5% | 7% | -21% | ? | ·
Cc1cccc2sc(NNC(=O)c3ccc(S(=O)(=O)N4CC(C)CC(C)C4)cc3)nc12 (configuration not stated) | 4µM* | ? | -43% | 1% | +
CCN(NC(=O)C(O)(c1ccccc1)c1ccccc1)C(=O)c1ccccc1 | 14µM* | -2% | -21% | -16% | i
COc1ccc(C(=O)Oc2ccc(=O)n(-c3ccccc3)n2)cc1 | · | -2% | 27% | ? | +
Cc1c(C(=O)N2CCN(S(=O)(=O)c3ccc(F)cc3)CC2)oc2ccccc12 | ? | · | -6% | -14% | i
COc1ccc(-c2nnc3n2N=C(c2ccc(OC)c(OC)c2)CS3)c(OC)c1 | · | 6% | · | · | ·
c1ccc2nc3c(nc2c1)CCc1nonc1-3 | 1% | -4% | -16% | -3% | ·
Cc1ccc(C(=O)Oc2ccccc2N2CCOCC2)cc1 | -3% | -5% | 12% | -2% | ·
CC(C)(C)OC(=O)N1CCC(c2c(C(=O)Nc3ccc4c(c3)OCCO4)cnn2-c2ccccc2)CC1 | · | · | · | 15% | ·
O=c1oc2ccccc2c(O)c1Cc1c(O)c2ccccc2oc1=O | · | 0% | · | · | ·
Cc1ccccc1NCc1ccc(O)c2ncccc12 | ? | -5% | -18% | 1% | +
C=C1CCN(C(CC(C)C)C(=O)NCCCc2ccccc2)S(=O)(=O)c2ccccc21 (configuration not stated) | · | -9% | · | · | ·
N#CCC(=O)Nc1sc2c(c1C(N)=O)CCCC2 | 11% | ? | -40% | 0% | ·
C=C(C)C(=O)OCCOC(=O)C(=C)C | · | 3% | · | · | ·
C/C(=C\COc1c2ccoc2cc2oc(=O)ccc12)CCC(O)C(C)(C)O (configuration not stated) | · | -9% | · | · | ·
CCNC(=S)N1CCN(Cc2ccccc2)CC1 | 0% | ? | -9% | -9% | ·
Cc1nnc2n(-c3ccccc3)c(=O)c3c4c(sc3n12)COC(C)(C)C4 | ? | 7% | -1% | -9% | i
O=C(NC1CCCCC1)/C(=N\O)c1ccccn1 | ? | 5% | -12% | -2% | i
CCOC(=O)c1[nH]cnc1C(=O)N1CCN(C(=O)OC(C)(C)C)CC1 | ? | · | -11% | 0% | ?
CSCC[C@H](NC(=O)[C@H](Cc1ccc(OS(=O)(=O)O)cc1)NC(=O)[C@@H](N)CC(=O)O)C(=O)NCC(=O)N[C@@H](Cc1c[nH]c2ccccc12)C(=O)N[C@@H](CCSC)C(=O)N[C@@H](CC(=O)O)C(=O)N[C@@H](Cc1ccccc1)C(N)=O | · | -6% | · | · | ·
Cc1cccc(N2CCN(C(=O)C3CCCN(S(=O)(=O)c4cccc5nsnc45)C3)CC2)c1C (configuration not stated) | · | · | · | -5% | ·
CCCC(=O)Nc1ccc(C(=O)NNC(=O)c2ccco2)cc1 | ? | 2% | -18% | -5% | i
COC(=O)Sc1nc(N2CCOCC2)c2c(c1C#N)CC(C)(C)OC2 | 10µM* | -9% | 40% | -16% | +
Cc1oc(-c2ccccc2)nc1CSc1nnc(C)n2c1cc1sccc12 | · | · | · | -5% | ·
Cc1ccc(CN2CCN(/N=C/c3ccc(C(F)(F)F)cc3)CC2)c(C)c1 | ? | 1% | -12% | ? | i
SMILES | SARS PLpro yeast-1 | Giardia FBPA inh | AmpC inh no detg | AmpC detergent | SARS PLpro yeast-2
CC(C)(CNC(=O)c1sc2cc(F)ccc2c1Cl)N1CCOCC1 | ? | 2% | -13% | ? | i
CCc1ccc(-n2c(=O)c3sc4ccccc4c3n(CC(=O)N3CCCC3)c2=O)cc1 | · | · | · | -3% | ·
Cc1cc(Nc2cccc(Cl)c2)nc2ccc(NC(=O)COc3ccc(Cl)cc3)cc12 | · | · | · | 19% | ·
CCCCc1nc2c(c3c1C[C@H](C)OC3)CN(C(=O)Cc1cccs1)CC2 | · | 4%[12.9 µM] | · | · | ·
COc1ccc(-c2c(O)c3cc(O)cc(O)c3oc2=O)cc1 | · | 2% | · | · | ·
COCCNc1ncnc2ccc(-c3ccccc3OC)cc12 | · | 0% | · | · | ·
CC(=O)O[C@@H]1CC[C@@]2(C)[C@H](C1)[C@H](OC(C)=O)C[C@@H]1[C@@H]2C[C@H]2[C@@H]3CN4C[C@H](C)CC[C@H]4[C@H](C)[C@H]3CC[C@@]12O | · | 2% | · | · | ·
Cc1ccc(CN2CCN(/N=C/c3ccc(C(=O)O)cc3)CC2)c(C)c1 | 1% | 7% | -23% | 1% | ·
CN(C)CCCN(C(=O)c1ccc(S(=O)(=O)N2CCCCCC2)cc1)c1nc2ccc(F)cc2s1 | ? | · | 177% | -2% | i
O=Cc1c(Sc2ccccc2)nc2ccccn2c1=O | ? | 5% | -9% | 0% | i
CN(C)NC(=S)Nc1ccc(Cl)cc1 | 11µM* | -12% | -21% | 8% | +
Cc1ccccc1-c1nc(CN2CCC(C(=O)NC(C)C)CC2)c(C)o1 | · | · | · | 14% | ·
CC1=C(C(=O)N2CCCCC2)C2(CCC(C)CC2)OC1=O (configuration not stated) | 11% | 0% | 4% | -9% | ·
Cc1cc(=O)[nH]c(N/N=C/c2c(O)n(-c3ccccc3)c(=O)c3ccccc23)n1 | ? | -29% | -22% | ? | i
COc1ccc(CCNC(=O)Cn2nc([N+](=O)[O-])c(Br)c2C)cc1OC | ? | 3% | -7% | 7% | i
Cc1cccc2sc(N(Cc3cccnc3)C(=O)c3cccs3)nc12 | · | · | · | -1% | ·
Cc1cc(NC(c2ccc(Cl)cc2)c2ccc3cccnc3c2O)no1 (configuration not stated) | ? | -21% | 4.5µM* | 0% | i
O=C(CSc1nc2ccccc2c(=O)n1CCCN1CCOCC1)Nc1ccccc1OC(F)F | 2.8µM* | · | 191% | · | i
Cc1c(NC(=O)CSc2ccc(Cl)cc2)cccc1-c1nc2ncccc2o1 | ? | 1% | 17% | -2% | ?
O=C(Nc1nnc(-c2ccc3c(c2)CCCC3)o1)c1c(F)cccc1F | -11% | 7% | -34% | -1% | ·
Cc1nc2ccccc2c(=O)n1/N=C/c1ccccc1O | 0% | 15% | -13% | -7% | ·
O=S(=O)(c1ccc2ccccc2c1)N(CC(O)CN1CCOCC1)c1ccccc1 (configuration not stated) | ? | 9% | 107% | -14% | i
O=C(CCN1C(=O)[C@@H]2Cc3ccccc3CN2C1=O)N[C@@H](Cc1ccccc1)C(=O)O | 6.3µM* | 6% | -45% | ? | i
CCOc1ccccc1-c1nnc2n1N=C(c1ccccc1OC)CS2 | · | -2% | · | · | ·
C=CCN1c2ccccc2[C@]23C[C@@H](C(=O)OC)N(S(=O)(=O)c4cccs4)C2=NC(C(=O)OC)=C(C(=O)OC)[C@H]13 | · | 4%[12.9 µM] | · | · | ·
O=C(NC(=S)NCc1cccnc1)c1ccccc1 | 6% | 1% | -18% | 1% | ·
COc1ccc(OCC(=O)Nn2c(-c3ccc(OC)cc3)nc3ccccc3c2=O)cc1 | ? | 0% | -43% | -1% | +
COc1ccc(-c2ccc(NS(=O)(=O)c3ccc(OC)c(OC)c3)cc2)nn1 | · | · | · | 28% | ·
COc1ccc(Cl)cc1C(=O)OCC(=O)Nc1cccnc1Cl | -3% | · | -2% | 8% | ·
